Source: PubChem (NMMLSC)
Anthrax LF inh2: inhibitors of Bacillus anthracis lethal factor protease. multiplex microsphere protease cleavage assay, LF. inhibition, % at 10 µM. 0.12% of 360,000 active; further: plate controls were buffer without enzyme for full effect and enzyme alone for no effect
Target sequence (P15917 whole entry, looked up): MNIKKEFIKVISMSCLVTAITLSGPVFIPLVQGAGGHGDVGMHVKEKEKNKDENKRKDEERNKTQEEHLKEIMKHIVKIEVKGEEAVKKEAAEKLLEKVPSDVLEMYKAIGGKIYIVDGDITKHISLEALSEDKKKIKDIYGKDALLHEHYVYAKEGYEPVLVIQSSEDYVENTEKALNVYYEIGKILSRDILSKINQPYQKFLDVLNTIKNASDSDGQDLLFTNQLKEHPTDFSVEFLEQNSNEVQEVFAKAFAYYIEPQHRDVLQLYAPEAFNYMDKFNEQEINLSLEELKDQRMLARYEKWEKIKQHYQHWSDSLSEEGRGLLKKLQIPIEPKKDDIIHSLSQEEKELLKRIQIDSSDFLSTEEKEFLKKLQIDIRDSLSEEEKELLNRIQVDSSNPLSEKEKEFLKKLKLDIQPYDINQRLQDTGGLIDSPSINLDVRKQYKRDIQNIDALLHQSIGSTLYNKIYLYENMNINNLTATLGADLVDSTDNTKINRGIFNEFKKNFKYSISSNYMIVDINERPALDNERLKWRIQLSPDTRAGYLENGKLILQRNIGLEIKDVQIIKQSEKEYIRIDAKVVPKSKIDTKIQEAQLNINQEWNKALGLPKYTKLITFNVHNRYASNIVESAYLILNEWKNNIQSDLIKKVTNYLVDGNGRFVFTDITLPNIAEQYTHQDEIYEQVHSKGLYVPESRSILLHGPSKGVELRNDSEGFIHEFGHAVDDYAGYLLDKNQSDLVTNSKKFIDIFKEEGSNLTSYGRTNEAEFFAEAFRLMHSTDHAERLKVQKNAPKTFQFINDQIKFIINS
BoNT-A LC inh2: inhibitors of Botulinum neurotoxin A light chain protease | multiplex microsphere protease substrate cleavage, flow cytometry | inhibition, % at 10 µM | 0.17% of 360,000 active | AID 588499; further: plate controls were buffer without enzyme for full effect and enzyme alone for no effect
Bead autofluor: counter-screen for toxin protease inhibitors: compound fluorescence. 3.1% of 360,000 active. compound autofluorescence counterscreen, microsphere flow cytometry; active compounds read high. fluorescence intensity (test concentration not listed). AID 624483; in the data active means fluorescence intensity above about 16000; inconclusive means no clear call, values can overlap the other calls
BoNT F protease: inhibitors of Botulinum neurotoxin F light chain protease | Multiplex microsphere protease cleavage assay, flow cytometry | inhibition, % at 10 µM | 0.22% of 360,000 active | AID 588497; in the data active means inhibition above about 35%, passing the limit was not always enough; inconclusive means no clear call, values can overlap the other calls; further: plate controls were buffer without enzyme for full effect and enzyme alone for no effect
The depositor's hits bear a star; ? = inconclusive. This is a sample that favours compounds with a hit; in the whole collection about 3.5% have one here. Unless noted, no stated cut-off is given here; in the data, active means inhibition above about 30%; inconclusive means no clear call, values can overlap the other calls; inactive means below that.

SMILES	Anthrax LF inh2	BoNT-A LC inh2	Bead autofluor	BoNT F protease
Cc1ccc(CN2CCN(Cc3cc4ccccc4o3)CC2CCO)cc1 (stereo not drawn)	-9	-1	3835	?
C=CCn1c(O)c(C(CC)=NC2CC2)c(=O)[nH]c1=O	0	-1	16830*	0
Cn1c(/C=C/c2ccccc2)nc2ccccc21	-2	0	4364	3
Cc1ccc(N(C(=O)CNC(=O)c2ccco2)C(C(=O)NCC2CCCO2)c2ccccc2)c(C)c1 (stereo not drawn)	1	1	5412	4
CCOC(=O)C1=C(C)NC(=O)NC1c1cccc(OC)c1OCc1ccccc1Cl (stereo not drawn)	-3	?	23671*	-2
CN(C(=O)Nc1ccc(Cl)cc1)c1c2c(nn1C)CCCC2	-3	?	23809*	-6
CC1(C)Cc2ccccc2-c2nnc(-c3ccccc3)n21	3	2	22143*	1
COc1cccc(C(=O)/C=C/Nc2cc(C)ccc2O)c1	-2	0	23605*	-1
Oc1ccc(CCNc2ncnc3ccc(Cl)cc23)cc1	-2	0	5929	0
COc1ccc(-c2cc(=O)oc3cc(OCc4nn[nH]n4)ccc23)cc1	-3	0	16695*	-2
Cc1cc(-n2nc(C)cc2C)n2nc(C)c(-c3ccc(Cl)cc3)c2n1	-20	13	17908*	18
CSc1nc(N(C)CCO)c2sc3nc(-c4ccco4)c4c(c3c2n1)CCC4	-2	?	22092*	-1
Cc1cccc(C(=O)OCC(=O)N2CCCCCC2)c1	-2	1	3627	-2
COc1ccc(CNC(=O)COC(=O)c2c(NC(C)=O)sc(C)c2C)cc1OC	-5	0	3716	-10
COc1ccccc1-c1c(C)oc2cc(OC(=O)c3ccco3)ccc2c1=O	0	?	20703*	-4
CCCCc1ccc(N=N/C(C(=O)Nc2cc(OC)c(NC(C)=O)cc2OC)=C(/C)O)cc1	-4	1	2319	-4
COc1ccc(-c2noc(C3CCCN(S(=O)(=O)c4cccc(Cl)c4C)C3)n2)cc1OC (stereo not drawn)	0	-2	17219*	-4
CCCNc1cc(C)c(C#N)c2nc3ccccc3n12	-7	0	3286	1
c1ccc(C2(Cn3ccc4ccccc43)OCCO2)cc1	-3	35*	24276*	-15
CCC(=O)N1CN(S(=O)(=O)c2ccc(C)cc2)CC1C (stereo not drawn)	-2	-3	21656*	-3
Cc1cc(C)nc(N2CCCC(C(=O)Nc3nc4ccc(S(C)(=O)=O)cc4s3)C2)n1 (stereo not drawn)	1	2	22009*	1
Cc1csc(Sc2nc3c(c(=O)[nH]c(=O)n3C)n2Cc2ccccc2Cl)n1	-7	1	5276	5
N#Cc1ccc(OS(=O)(=O)c2ccc(-c3ccon3)s2)cc1	-8	-4	4827	-5
Cc1onc(-c2ccccc2Cl)c1C(=O)NCCn1c(C)cc2ccccc21	-138	59*	1177	-150
CC(=O)Nc1cccc(-n2nnc(SCC(N)=O)n2)c1	1	0	4411	7
SMILES	Anthrax LF inh2	BoNT-A LC inh2	Bead autofluor	BoNT F protease
C[C@H]1CN=C(N(C)C)N1CCCC1CCCCC1	-6	-1	4257	-10
CCn1nnc(C(=O)O)c1C(=O)O	-5	?	16922*	-4
Cn1cc(C(=O)N2CCC3(CC2)OCCO3)c2c3ccccc3n(C)c2c1=O	-4	-1	23087*	-1
Cn1cnc2ncnc(Oc3ccc(Br)cc3)c21	-2	-1	4636	-7
Cc1ncsc1CCSc1nc2ccccc2c(=O)n1C	-2	1	7750	1
CCCCCOC(=O)C1C(c2ccccc2)C(C(=O)O)C1c1ccccc1 (stereo not drawn)	2	0	2668	-1
Cc1ccc(NS(=O)(=O)c2c(C)ccc3nsnc23)c([N+](=O)[O-])c1	1	3	3720	?
COc1ccccc1OC(C)c1nnc(SCC(=O)Nc2c(C)n(C)n(-c3ccccc3)c2=O)n1-c1ccccc1 (stereo not drawn)	-1	4	21279*	4
CC(=O)OCc1c(C(F)(F)F)nn(C)c1Oc1ccccc1	1	-3	17428*	-5
C=CCSc1ncccc1C(=O)NCc1ccccc1	-3	3	21460*	3
COc1ccc(NC(=O)C2=C(C)Nc3nc(CCCO)nn3C2c2ccc(OC)c(OC)c2)cc1 (stereo not drawn)	1	0	2404	2
CCCCOc1ccc(C(=O)NCC2(c3ccc(OC)cc3)CCOCC2)cc1	-5	0	6815	-6
CC1(C)CC(=O)C=C(c2cccc(OC(=O)c3ccc(-c4ccccc4)cc3)c2)C1=O	-3	0	3809	1
COC(=O)c1cc2sccc2n1Cc1ccc(C)cc1	0	-2	24673*	-3
CCCCn1c(N)c(N(CCOC)C(=O)COC(=O)COc2ccccc2C#N)c(=O)[nH]c1=O	0	6	4197	3
CCN(CC(=O)NCc1cccs1)C(=O)/C=C/c1ccc(OC)c(OC)c1	1	4	5391	0
Cc1cc(C(=O)CN2C(=O)c3ccccc3C2=O)c(C)n1Cc1cccs1	-1	-4	24091*	-3
N#CCCN(CCC#N)C(=O)c1ccc2c(c1)OCO2	-4	3	20717*	4
O=C(NCc1cccs1)C1CCCN1S(=O)(=O)c1ccccc1F (stereo not drawn)	-3	?	19819*	0
COC(=O)c1ccccc1NC(=O)C1CC(=O)N(c2ccccc2)C1 (stereo not drawn)	-3	0	22918*	-2
Cc1cc(S(=O)(=O)N2CCCC2)c(C)s1	0	-3	20695*	-4
CC(C)Nc1ncnc2c1ncn2[C@H]1CN(Cc2cccnc2)C[C@@H](CO)O1	-6	0	2820	0
O=C(CC1C(=O)NCCN1C(=O)Nc1ccccc1)Nc1ccc(F)cc1 (stereo not drawn)	-8	-10	4628	?
Cc1ccc(C(O)c2ncc(-c3ccc(Cl)cc3)[nH]2)cc1F (stereo not drawn)	1	0	3663	-5
CCOC(=O)c1cc(OC(=O)c2cccs2)n(-c2ccccc2)n1	-1	-1	10007	-2
SMILES	Anthrax LF inh2	BoNT-A LC inh2	Bead autofluor	BoNT F protease
CC(C)C(NCc1c(Cl)cccc1Cl)C(=O)O (stereo not drawn)	-1	5	21266*	7
O=C(c1ccccc1)N(Cc1ccccc1)c1ccccn1	-1	-1	10766	-6
O=C(/C(=C/c1ccc(Cl)cc1)c1nc2ccccc2[nH]1)c1cccs1	-3	-2	16724*	-3
CCOC(=O)CCNC(=O)N1CCCC(C(=O)c2cc(C)c(OC)c(C)c2)C1 (stereo not drawn)	-2	0	3497	-12
Cc1ccc(C2=[N+]([O-])C3(CCCCC/C3=N\NC(N)=O)N(O)C2(C)C)o1 (stereo not drawn)	3	0	2485	-3
Cc1ccccc1-c1nc(CS(=O)(=O)CC(=O)NCc2ccco2)c(C)o1	-4	-3	6250	-8
Cc1ccc(C)n1-c1ccc(C(=O)N2CCOCC2)cc1	-1	?	22385*	-1
CCC1CCCCN1CCCNC(=O)COc1cc(=O)n(C)c2ccccc12 (stereo not drawn)	0	-1	20141*	-2
Cc1cc(=O)n2nc(N3CCCC(C(=O)NCc4ccccc4Cl)C3)sc2n1 (stereo not drawn)	-2	0	5531	8
O=C(CCC(=O)NC1CCN(Cc2ccccc2)CC1)NCc1ccco1	-1	?	23478*	-2
CCN(CC)CCCCOc1ccccc1OC	-2	1	20460*	-1
